Source: PubChem BioAssay (National Center for Advancing Translational Sciences (NCATS))
A selection: hits, their analogues and other compounds. The true share with any hit is near 10%.
PNC inhibitor – High Content Assay for Compounds that inhibit the Assembly of the Perinucleolar Compartment; PC3M PTB-GFP, PNC prevalence imaging, 16 h; hits give low values; activity change (PNC), negative = inhibition, % at 10 µM; 140,000 tested, 3.1% active; AID 2417, 2010;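 active = readout at or below -70, meaning at least 70% loss of cells showing the perinucleolar compartment, a nuclear body marking cancer cells; inconclusive = readout between -30 and a set limit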
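Compounds are pinned in duplicate onto adhered PC3M cells stably expressing GFP-tagged PTB and incubated 16 h at 37 C. Cells are then fixed, nuclei stained with Hoechst, and PNC-positive cells counted.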
LMNA splice mod – qHTS Assay for Modulators of Lamin A Splicing | HeLa LMNA splicing GFP/RFP minigene ratio, 48 h | Potency, µM (series often up to 46.1 µM), usual class: inhibitors | 200,000 tested, 0.01% active | AID 1487, 2009; active = well fitted inhibition curve with a large enough effect in the signal ratio, with a control signal flat, not every such curve was filed as active; inconclusive = small, poorly fitted or top-dose-only effect, or effect the other way, or a change in a side signal; the % refers to the signal ratio
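S3 HeLa stable clones carrying a lamin A-EGFP splicing minigene plus DsRed2 were seeded at 600 cells/well in Opti-MEM with 2% FBS, pin-dosed and incubated 48 h at 37°C. Acumen cytometry (488 nm) gave the GFP/RFP total-intensity ratio.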
HPGD inh – qHTS Assay for Inhibitors of HPGD (15-Hydroxyprostaglandin Dehydrogenase) | 15-hydroxyprostaglandin dehydrogenase [NAD(+)] (Homo sapiens), P15428 | purified HPGD, NADH fluorescence kinetic, PGE2 substrate | Potency, µM, most hits filed as inhibitors | 150,000 tested, 4.3% active | AID 894, 2007
Target sequence (P15428 whole entry, looked up): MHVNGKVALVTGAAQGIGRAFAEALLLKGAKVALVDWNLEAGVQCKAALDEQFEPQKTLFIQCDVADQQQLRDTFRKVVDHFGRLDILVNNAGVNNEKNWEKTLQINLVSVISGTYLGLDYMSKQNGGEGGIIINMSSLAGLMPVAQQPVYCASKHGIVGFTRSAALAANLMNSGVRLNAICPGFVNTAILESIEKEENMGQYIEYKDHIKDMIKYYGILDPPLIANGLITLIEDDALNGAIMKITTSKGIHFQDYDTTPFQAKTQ
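NADH formation kinetics: reaction with 30 uM PGE2 and 1 mM NAD+ (final), 20 nM enzyme, Tris-HCl pH 8 with Tween 20, after 15 min compound preincubation at room temperature. Fluorescence change, last versus first of five reads.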
12-hLO inh – qHTS Assay for Inhibitors of 12-hLO (12-human lipoxygenase); 150,000 tested, 0.12% active; purified 12-hLO, xylenol orange hydroperoxide absorbance; Polyunsaturated fatty acid lipoxygenase ALOX12 (Homo sapiens), P18054; Potency, µM (doses to about 57.1 µM), most hits filed as inhibitors; active = well fitted inhibition curve with a large enough effect; inconclusive = small, poorly fitted or top-dose-only effect; also: nearly all actives have a fitted effect of over 55% in size
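Purified human 12hLO (150 nM), preincubated 15 min with compound, then 40 uM arachidonic acid for 30 min, room temperature, Hepes pH 7.0 with 0.01% Triton X-100. Hydroperoxide detected by ferrous iron/xylenol orange; 573/405 nm absorbance ratio gives reaction progress.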
ALDH1A1 block – qHTS Assay for Inhibitors of Aldehyde Dehydrogenase 1 (ALDH1A1) | Aldehyde dehydrogenase 1A1 (Homo sapiens), P00352 | Purified ALDH1A1, NADH fluorescence, propionaldehyde substrate | Potency, µM (top dose mostly 75.3 µM), actives largely listed as inhibitors | 220,000 tested, 7.3% active
Large screens that a line does not name were inactive. Unless noted, calls follow the shape of the dose curve; as a rule, active = well fitted inhibition curve with a large enough effect (not every such curve was filed as active); inconclusive = small, poorly fitted or top-dose-only effect, or another doubt; inactive = no such curve, though single readings can be large or run the other way.

CCOC(=O)C1CCCN(C2CC(=O)N(c3ccc(C)cc3)C2=O)C1 (configuration not stated)	none
CCC(C)Nc1nc(-c2ccc3c(c2)NC(=O)CO3)cs1 (configuration not stated)	LMNA splice mod inconclusive, ALDH1A1 block 3.5µM
CCCn1c2ccccc2c2cnn(CC(=O)NCCc3ccc(S(N)(=O)=O)cc3)c(=O)c21	none (no result: PNC inhibitor, HPGD inh, 12-hLO inh, ALDH1A1 block)
Cc1ccc(S(=O)(=O)O[C@H]2CC(C(C)(C)C)CC[C@@H]2c2ccccc2)cc1 (some centres not stated)	none (no result: PNC inhibitor, LMNA splice mod, 12-hLO inh)
COc1cc(CNC2CCCC2)cc(Cl)c1OCc1ccc(F)cc1	PNC inhibitor inconclusive
CCc1cccc(NC(=O)CSc2nc3c(c(=O)[nH]2)CCCC3)c1	LMNA splice mod inconclusive, HPGD inh 10µM
CCC(C)NC(=O)Cn1c(=O)ccc2cc(S(=O)(=O)N3CCCC3)ccc21 (configuration not stated)	none (no result: PNC inhibitor, HPGD inh, 12-hLO inh, ALDH1A1 block)
CC(=O)Oc1oc(-c2ccccc2)nc1C=Nc1ccccc1	HPGD inh 16µM, ALDH1A1 block 18µM
COc1ccc(N=Cc2nc(-c3ccccc3)oc2OC(=O)c2ccccc2)cc1	HPGD inh 22µM, ALDH1A1 block inconclusive
Cc1cc(C)c(S(=O)(=O)/N=C2/C=C(SCC(=O)O)C(=O)c3ccccc32)cc1C	ALDH1A1 block 7.1µM (no result: PNC inhibitor, LMNA splice mod, HPGD inh, 12-hLO inh)
C[C@]12CCC(=O)C=C1CCC1C2C(O)C[C@]2(C)C1CC[C@]2(O)C(=O)CO (some centres not stated)	none (no result: PNC inhibitor, LMNA splice mod)
CCCCN(c1ccccc1)c1ncnc2nc[nH]c12	ALDH1A1 block 11µM
CCOC(=O)C1(CCc2ccccc2)CCN(C(=O)CN2C(=O)CSC2=O)CC1	none (no result: PNC inhibitor, LMNA splice mod, HPGD inh, 12-hLO inh)
Cc1cccc(NC(=O)N2CCC(CN3CCOCC3)CC2)c1C	none (no result: PNC inhibitor, HPGD inh, 12-hLO inh, ALDH1A1 block)
COCCOc1nc2c(c(=O)n(C)c(=O)n2C)n1Cc1cccc(OC)c1	LMNA splice mod inconclusive, ALDH1A1 block inconclusive
O=C(O)c1cc(O)c2c(c1)C(=O)c1cc(O)cc(O)c1C2=O	HPGD inh 14µM, ALDH1A1 block 25µM (no result: PNC inhibitor)
O=c1c(=Nc2ccccc2O)c(=O)c2ccccc12	ALDH1A1 block 22µM (no result: PNC inhibitor, HPGD inh, 12-hLO inh)
CC(=C1C(=O)c2ccccc2C1=O)N1CCC(C(N)=O)(N2CCCCC2)CC1	ALDH1A1 block 20µM
CCn1c(CNc2ccc(OC)cc2)nnc1SCC(=O)N1CCCc2ccccc21	ALDH1A1 block 7.08µM
O=C(Cn1cc(C(=O)c2ccncc2)c(=O)c2cc(F)ccc21)Nc1ccc(Cl)cc1	none (no result: PNC inhibitor, HPGD inh, 12-hLO inh, ALDH1A1 block)
COc1ccc(-c2coc3c(O)c(OC)ccc3c2=O)cc1	LMNA splice mod inconclusive, ALDH1A1 block inconclusive (no result: PNC inhibitor)
COc1cccc(N2CC(NC(=O)C3CCCCC3)CC2=O)c1 (configuration not stated)	none (no result: PNC inhibitor, HPGD inh, 12-hLO inh, ALDH1A1 block)
CCCCSc1nc(SCC(=O)NCc2ccco2)c2c3c(sc2n1)COC(C)(CC)C3 (configuration not stated)	ALDH1A1 block 22.4µM
CN=C(NC1CCCCC1)c1ccc(Cl)cc1	PNC inhibitor -103
COc1cc(NS(C)(=O)=O)ccc1Cc1c2ccccc2nc2ccccc12	LMNA splice mod inconclusive (no result: PNC inhibitor)
COc1cccc(CN2CCN(Cc3cc(OC)c(OC)cc3[N+](=O)[O-])CC2)c1	ALDH1A1 block 25µM
C/C(=N\NC(=O)c1ccc(COc2ccccc2)cc1)c1ccncc1	ALDH1A1 block 25.1µM (no result: PNC inhibitor, LMNA splice mod, HPGD inh, 12-hLO inh)
COc1ccccc1CCNC(=O)C(=O)NCC(c1ccc2c(c1)OCO2)N1CCOCC1 (configuration not stated)	none (no result: PNC inhibitor, HPGD inh, 12-hLO inh, ALDH1A1 block)
COc1cccc(Cn2c(=O)c(-c3ccc(F)c(F)c3)nc3cncnc32)c1	none (no result: PNC inhibitor, LMNA splice mod)
CN(C)c1nc(Oc2ccc(=O)n(-c3ccccc3)n2)nc(N2CCOCC2)n1	PNC inhibitor inconclusive
C/C(=C1/SC(=S)N(CCC(=O)O)C1=O)c1ccc(O)cc1	HPGD inh 17.8µM, ALDH1A1 block inconclusive
BrC(/C=C\c1ccccc1)=N/Nc1nc(N2CCOCC2)nc(N2CCOCC2)n1	none (no result: PNC inhibitor, LMNA splice mod, HPGD inh, 12-hLO inh)
